This passage reports growth results from PubChem BioAssay (NCI).

The panel holds about 83,000 compounds, 20% with a hit somewhere; the sample as a whole holds those more often.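 Results are percent growth after 48 hours of single-concentration exposure. 100 means growth as in untreated cells, lower positive values show inhibition; negative values down to -100 show cell death.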 Values without a mark were called inactive. Calls of active or inactive are those of the source. Rule for the calls: active = growth percent below 10; inactive = the rest.

Some test systems named below: SR leukemia; RPMI-8226 leukemia; OVCAR-8 ovarian; OVCAR-5 ovarian; OVCAR-4 ovarian; SK-OV-3 ovarian; IGROV1 ovarian; OVCAR-3 ovarian; NCI/ADR-RES ovarian.
Common to all, as to assay: NCI-60 one-dose screen, 48 h (100 = growth as untreated, 0 = no growth, -100 = all killed)
Common to all, as to conditions: 10 µM unless noted

As to `Cc1cccc(Cl)c1NC(=O)c1cnc(Nc2cc(N3CCOCC3)cc(S(C)(=O)=O)c2)s1`, the growth is 43.3% with SR leukemia; 70.5% in the assay on RPMI-8226 leukemia; -2.17% (active) with OVCAR-8 ovarian; 15.6% with OVCAR-5 ovarian; 53.8% in the assay on OVCAR-4 ovarian; -23.8% (active) with SK-OV-3 ovarian. The growth is -49.1% (active) with IGROV1 ovarian, 32.1% in the assay with OVCAR-3 ovarian and 64.4% in the assay with NCI/ADR-RES ovarian.
On to `C=CCn1c(=O)c2cnc(Nc3ccc(N4CCN(C)CC4)cc3)nc2n1-c1cccc(C(C)(C)O)n1`, for which the growth in the assay with SR leukemia was 4.58% (active); in the assay on RPMI-8226 leukemia, 10.1%; in the assay with OVCAR-8 ovarian, 8.75% (active); in the assay with OVCAR-5 ovarian, 25.1%; in the assay on OVCAR-4 ovarian, 20.2%; in the assay on SK-OV-3 ovarian, -1.76% (active). Also, the growth was 3.06% (active) in the assay on IGROV1 ovarian, -8.58% (active) in the assay on OVCAR-3 ovarian and 25.1% in the assay on NCI/ADR-RES ovarian.
For `COc1ccc(Cl)c(Nc2nc3ccccc3nc2NS(=O)(=O)c2cccc(NC(=O)C(C)(C)N)c2)c1`, the growth in the assay with SR leukemia was 54.9%; in the assay with RPMI-8226 leukemia, 51.5%; in the assay on OVCAR-8 ovarian, 53.3%; in the assay with OVCAR-5 ovarian it was 45.7%; with OVCAR-4 ovarian, 68%; with SK-OV-3 ovarian, 4.52% (active). Moreover, the growth in the assay with IGROV1 ovarian is -16.9% (active); with OVCAR-3 ovarian, 36.9%; with NCI/ADR-RES ovarian, 52.6%.
On to `CC(C)c1cc(CNc2nc(Nc3cc(C4CC4)[nH]n3)cc(N3CCN(C)CC3)n2)on1`, for which the growth in the assay on SR leukemia is -5.3% (active); with RPMI-8226 leukemia it was -13.3% (active); with OVCAR-8 ovarian it was 6.51% (active); in the assay with OVCAR-5 ovarian it was 18.5%; in the assay on OVCAR-4 ovarian, -8.07% (active); in the assay on SK-OV-3 ovarian it was 0.435% (active). The growth in the assay on IGROV1 ovarian was 8.34% (active); with OVCAR-3 ovarian, 15.5%; in the assay with NCI/ADR-RES ovarian, 39.2%.
Consider `COc1cc(Nc2ncc3c(n2)-c2ccc(Cl)cc2C(c2c(F)cccc2OC)=NC3)ccc1C(=O)O`, for which the growth was 5.63% (active) in the assay with SR leukemia; 82.7% in the assay with RPMI-8226 leukemia; 68.3% in the assay with OVCAR-8 ovarian; 82.4% in the assay with OVCAR-5 ovarian; 78.4% in the assay with OVCAR-4 ovarian; 61.6% in the assay with SK-OV-3 ovarian. Further, the growth in the assay on IGROV1 ovarian is 63.3%; in the assay on OVCAR-3 ovarian, 72.9%; in the assay with NCI/ADR-RES ovarian it was 64.2%.
On to `C=CCN1C(=O)c2cccc3c(-c4ccc5c(c4)ncn5C4CCCCC4)ccc(c23)C1=O`, for which the growth in the assay on SR leukemia was 39.8%; in the assay on RPMI-8226 leukemia, 29.5%; with OVCAR-8 ovarian, 49.5%; in the assay on OVCAR-5 ovarian, 75.3%; in the assay with OVCAR-4 ovarian, 32.3%; with SK-OV-3 ovarian, 73.4%. The values for the growth in the assay with IGROV1 ovarian, with OVCAR-3 ovarian and in the assay on NCI/ADR-RES ovarian were 67.1%, 62.4% and 39.6%, respectively.
`Cc1nc2cc(-c3nn(C(C)C)c4ncnc(N)c34)ccc2o1`: the growth was -0.778% (active) in the assay with SR leukemia; -9.63% (active) in the assay on RPMI-8226 leukemia; -29.1% (active) in the assay on OVCAR-8 ovarian; -11.3% (active) with OVCAR-5 ovarian; -27.4% (active) in the assay on OVCAR-4 ovarian; -40.9% (active) in the assay with SK-OV-3 ovarian. For the same compound, the growth in the assay on IGROV1 ovarian was -39% (active); with OVCAR-3 ovarian, 2.45% (active); with NCI/ADR-RES ovarian it was -22.5% (active).
For `COc1ccc(COc2cc3oc(=O)c4cc(C(C)O)ccc4c3cc2OC)cc1` (stereo unspecified), the growth with SR leukemia was 18.6%; in the assay with RPMI-8226 leukemia it was 68%; in the assay on OVCAR-8 ovarian, 25%; in the assay with OVCAR-5 ovarian it was 86%; with OVCAR-4 ovarian, 53.8%; in the assay on SK-OV-3 ovarian, 40.5%. The growth in the assay with IGROV1 ovarian was 57.6%; in the assay with OVCAR-3 ovarian it was 58.6%; in the assay on NCI/ADR-RES ovarian it was 56.1%.
For the compound `CS(=O)(=O)CCNCc1ccc(-c2ccc3ncnc(Nc4ccc(OCc5cccc(F)c5)c(Cl)c4)c3c2)o1`, the growth in the assay on SR leukemia was 3.31% (active); with RPMI-8226 leukemia it was -15.4% (active); in the assay on OVCAR-8 ovarian, -26.5% (active); with OVCAR-5 ovarian it was 65.2%; in the assay on OVCAR-4 ovarian, -51.2% (active); with SK-OV-3 ovarian, -6.37% (active). Besides, the growth in the assay with IGROV1 ovarian was 9.76% (active); with OVCAR-3 ovarian it was -63.1% (active); in the assay on NCI/ADR-RES ovarian, 8.75% (active).
For the compound `CC[C@H](Nc1ncnc2nc[nH]c12)c1nc2cccc(F)c2c(=O)n1-c1ccccc1`, the growth with SR leukemia is 72.8%; in the assay with RPMI-8226 leukemia it was 78.9%; in the assay on OVCAR-8 ovarian, 60.6%; in the assay on OVCAR-5 ovarian, 61.8%; in the assay on OVCAR-4 ovarian, 95.7%; in the assay on SK-OV-3 ovarian, -4.44% (active). For the same compound, the growth with IGROV1 ovarian was 8.8% (active); with OVCAR-3 ovarian, 48.7%; with NCI/ADR-RES ovarian it was 83%.
As for `COCCN1CCN(Cc2ccc(-c3n[nH]c4c3C(=O)c3c(NC(=O)NN5CCOCC5)cccc3-4)cc2)CC1`, the growth in the assay with SR leukemia was -10.3% (active); with RPMI-8226 leukemia, -37.4% (active); in the assay on OVCAR-8 ovarian, -13.4% (active); in the assay with OVCAR-5 ovarian, 9.54% (active); in the assay with OVCAR-4 ovarian, -0.503% (active); in the assay on SK-OV-3 ovarian it was -7.89% (active). Also, the growth in the assay on IGROV1 ovarian was -10.9% (active); in the assay with OVCAR-3 ovarian, 9.5% (active); in the assay on NCI/ADR-RES ovarian, 5% (active).
On to `Cc1ccc(F)c(NC(=O)Nc2ccc(-c3cccc4[nH]nc(N)c34)cc2)c1`, for which the growth in the assay with SR leukemia was 4.39% (active); in the assay with RPMI-8226 leukemia, 9.63% (active); with OVCAR-8 ovarian, 9.41% (active); in the assay with OVCAR-5 ovarian it was 21.4%; in the assay on OVCAR-4 ovarian, 21.1%; in the assay with SK-OV-3 ovarian it was 52.1%. Further, the values for the growth with IGROV1 ovarian, in the assay on OVCAR-3 ovarian and with NCI/ADR-RES ovarian were 10.1%, 33.2% and 26%, respectively.
On to `C/C(=C(/c1ccc(Cl)cc1)c1ccc(OCCN2CCCCCC2)cc1)c1ccccc1`, for which the growth in the assay on SR leukemia was 18%; in the assay with RPMI-8226 leukemia, 70.2%; in the assay on OVCAR-8 ovarian, 89%; with OVCAR-5 ovarian, 69.6%; in the assay with OVCAR-4 ovarian, 73.5%; in the assay with SK-OV-3 ovarian, 113%. The growth with IGROV1 ovarian is 74.1%; with OVCAR-3 ovarian, 89.6%; in the assay on NCI/ADR-RES ovarian, 90%.
As to `COc1ccc(-c2ccc3c(N4CCOC[C@@H]4C)nc(N4CCOC[C@@H]4C)nc3n2)cc1CO`, the growth in the assay on SR leukemia was 9% (active); in the assay with RPMI-8226 leukemia it was 4.83% (active); with OVCAR-8 ovarian, -3.37% (active); in the assay with OVCAR-5 ovarian, 7.09% (active); with OVCAR-4 ovarian, -26% (active); in the assay on SK-OV-3 ovarian, -33.7% (active). The growth in the assay on IGROV1 ovarian is -33.2% (active); with OVCAR-3 ovarian, 13%; in the assay on NCI/ADR-RES ovarian it was -1.68% (active).
